In PubChem BioAssay (Tox21):
Results filed as inconclusive are left out. Unmarked numbers belong to inactive results. Calls of active or inactive are those of the source. The call rests on the fitted dose curve; in most records, active means well fitted cell-killing curve with a large enough effect in the repeat runs; inconclusive means weak or mixed curves, or effect the other way; inactive means flat fitted curve, though single readings scatter.
On the % scale 0 is the no-effect control and ±100 the full control effect.

Assay: qHTS RealTime-Glo MT Cell Viability Assay in HepG2 cells - 40 hour (AID 1224870); further: nearly all actives have a fitted effect of over 50% in size
Conditions: RealTime-Glo luminescence; series mostly up to 76.8 µM
Source text: National Center for Advancing Translational Sciences [NCATS]
NIH Chemical Genomics Center [NCGC]
U.S. Environmental Protection Agency [EPA]
National Institutes of Environmental Health Sciences [NIEHS]
National Toxicology Program [NTP]
U.S. Food and Drug Administration [FDA]
Measure of cell viability is critical in the cell-base assay. Analysis of cell viability is necessary for the characterization of cell responses to cytotoxic drugs and environmental stress. A RealTime-Glo MT Cell Viability Assay to monitor cell viability in real time of continues cell culture during 40 hours of compound treatment was used to screen Tox21 10K library compounds in HepG2 cells. The RealTime-Glo MT Cell Viability Assay is a nonlytic, homogeneous, bioluminescent method to measure cell viability in real time using a simple, plate-based method. The assay involves adding NanoLuc luciferase and a cell-permeant prosubstrate to cells in culture. Viable cells reduce the proprietary prosubstrate to generate a substrate for NanoLuc luciferase. This substrate diffuses from cells into the surrounding culture medium, where it is rapidly used by the NanoLuc Enzyme to produce a luminescent signal. The signal correlates with the number of viable cells, making the assay well suited for cytotoxicity studies.
Tox21 Assay Protocol Summary:
The mixture of HepG2 cell suspension and reagents were dispensed at 600cells/6 ul/well in 1536-well tissue culture treated black solid bottom plates using a Multidrop dispenser. After the assay plates were incubated at a 37 C/5% CO2 incubator for 5 hours, 23 nL of compounds dissolved in DMSO, positive and negative controls was transferred to the assay plate by a pintool work station. The plates were incubated at 37 C for 40 hours. The luminescence intensity were measured at 0h, 8h, 16h, 24h, 32h and 40h time points using ViewLux plate reader during compound treatment.
Compound CCCCCCCCCCCCCCCCI has an activity change, negative = cytotoxic of 17.3% [at 15.8 µM]. In the case of CCCCC(=O)N(C)C, the outcome is reported as “inactive”. For O=C(Oc1ccccc1C(=O)O)c1ccccc1O, the outcome was “inactive”. For NC(Cc1c[nH]c2ccccc12)C(=O)O (stereo not given), the outcome was “inactive”. With c1ccccc1 the outcome was “inactive”. In the case of CCOC(=O)CC#N, the outcome is reported as “inactive”. For COc1cc([N+](=O)[O-])ccc1N, the outcome was “inactive”. In the case of CC(CC(=O)O)CC(C)(C)C (stereo not given), the outcome is reported as “inactive”. In the case of COc1ccc(OC)c(NC(=O)CC(C)=O)c1, the outcome is reported as “inactive”. In the case of C1=C\CC/C=C\CC/1, the outcome is reported as “inactive”. In the case of CCOC(=O)C(=O)c1csc(NC=O)n1, the outcome is reported as “inactive”. In the case of Nc1cc(S(=O)(=O)O)ccc1S(=O)(=O)O, the outcome is reported as “inactive”. With NS(=O)(=O)c1cc2c(cc1Cl)NC(CC1CCCC1)NS2(=O)=O (stereo not given) the outcome was “inactive”. Work on O=C(O)Cc1cccc(-c2cc(CCCCCCc3ccc(O[C@H]4O[C@H](CO)[C@@H](O)[C@H](O)[C@@H]4O)c(-c4cccc(CC(=O)O)c4)c3)ccc2O[C@H]2O[C@H](CO)[C@@H](O)[C@H](O)[C@@H]2O)c1 yielded an activity change, negative = cytotoxic of -21.2% [at 0.29 µM]. In the case of CCC1Nc2cc(Cl)c(S(N)(=O)=O)cc2S(=O)(=O)N1 (stereo not given), the outcome is reported as “inactive”. For OC[C@@H](O)[C@H](O)[C@@H](O)[C@@H](O)CO, the outcome was “inactive”. For CC(C)COC(=O)/C=C/c1ccccc1, the outcome was “inactive”. In the case of Cc1c(C(C)C)c(=O)n(-c2ccccc2)n1C, the outcome is reported as “inactive”. For CC(=O)c1ccc2c(c1)CCCC2, the outcome was “inactive”. For Cc1ncc([N+](=O)[O-])n1CC(O)CCl (stereo not given), the outcome was “inactive”. With O=C(c1ccc2c(c1)C(=O)OC2=O)c1ccc2c(c1)C(=O)OC2=O the outcome was “inactive”. For CCCCCCCCCCCCCCCC(=O)NCCO, the outcome was “inactive”. With C=CCOc1cc(Cl)ccc1C(=O)NCCN(CC)CC the outcome was “inactive”. In the case of C=C[C@@H](C)CCC=C(C)C, the outcome is reported as “inactive”. In the case of Cc1ccccc1OCC1CO1 (stereo not given), the outcome is reported as “inactive”. With CCN(CCO)c1cccc(C)c1 the outcome was “inactive”. With CO/N=C(/C(=O)N[C@@H]1C(=O)N2C(C(=O)O)=C(Cn3nnc(C)n3)CS[C@H]12)c1csc(N)n1 the outcome was “inactive”. With CCCCCCCCCOCC1CO1 (stereo not given) the outcome was “inactive”. In the case of O=CO, the activity change, negative = cytotoxic is reported as 17.5% [at 6.97 µM]. With CC(=O)Nc1ccc(C)cc1 the outcome was “inactive”. For O=[Si]=O, the outcome was “inactive”. For COC(=O)CCC(=O)O, the outcome was “inactive”. For CC(=O)/C=C/c1ccco1, the outcome was “inactive”. For Oc1ccccc1Cc1ccccc1O, the outcome was “inactive”. In the case of Nc1ccc(S(=O)(=O)NC(=O)c2ccccc2)cc1, the outcome is reported as “inactive”. For Cc1ccccc1C, the outcome was “inactive”. For C[C@H](CCC(=O)O)[C@H]1CC[C@H]2[C@@H]3[C@H](O)C[C@@H]4C[C@H](O)CC[C@]4(C)[C@H]3C[C@H](O)[C@]12C, the outcome was “inactive”. For CC(=O)N(CC(O)CO)c1c(I)c(C(=O)NCC(O)CO)c(I)c(C(=O)NCC(O)CO)c1I (stereo not given), the outcome was “inactive”. For CCCCCC(=O)OCC, the outcome was “inactive”. With CN(C)CCCNCCC#N the outcome was “inactive”.
